Results filed as inconclusive are left out. Calls of active or inactive are those of the source. The calls were made as follows, unless noted: active = hit-call score of the fitted dose curve at least 0.9, where 1 is the maximum; inactive = score below 0.9.
Tests used:
[1] = ACEA_ER_80hr: ACEA Biosciences xCELLigence Real-Time Cell Analysis on Estrogen Receptor Agonism for Proliferation (AID 2282667; active = hit-call score of the fitted dose curve at least 0.9, where 1 is the maximum); conditions: T47D proliferation, impedance (xCELLigence), 80 h
In short: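 Real-time electrical impedance tracked growth of the human breast line T47D, with the 80 h post-dosing value used. Dosing spanned eight 1:4 steps down from a 100 uM final top concentration, run in duplicate.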

[2] = APR_HepG2_CellCycleArrest_24hr: Apredica 24-hour HepG2 Assay for Cell Cycle Arrest (AID 2282905); conditions: imaging, actives raise or lower the signal;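 also: cell cycle arrest scored as ratio of 2N to 4N nuclear DNA content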
In short: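 Compounds at 0.39–200 uM (0.5% DMSO) for 24 h, then fixed and Hoechst 33342 stained. Cell-cycle analysis of nuclear DNA content by high-content imaging, fitted bidirectionally versus DMSO.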

[3] = APR_HepG2_NuclearSize_24hr: Apredica 24-hour HepG2 Assay for Nuclear Size (AID 2282907); conditions: high-content imaging, actives raise or lower the signal
In short: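 HepG2 cells exposed 24 h to compounds at 0.39–200 uM (0.5% DMSO), fixed, Hoechst 33342 stained and imaged at 20x; nuclear diameter measured by automated image analysis, fitted bidirectionally against DMSO controls.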

[4] = APR_HepG2_CellLoss_24hr: Apredica 24-hour HepG2 Assay for Cell Loss (AID 2282908); conditions: high-content imaging;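 as to AC50: fit in both directions so a hit may be cell loss or gain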
In short: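 HepG2 cells exposed 24 hr to 0.39–200 uM compound in duplicate at 0.5% v/v final DMSO. Cells fixed in 3.7% formaldehyde and Hoechst 33342-stained. Cell number came from nuclear imaging at 20x. Bidirectional fit versus DMSO.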

[5] = APR_HepG2_MicrotubuleCSK_24hr: Apredica 24-hour HepG2 Assay for Microtubule CSK Stabilty (AID 2282909); conditions: HepG2 microtubule cytoskeleton imaging, actives raise or lower the signal
In short: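 HepG2 cells were treated 24 hr with compound at 0.39–200 uM in duplicate (0.5% DMSO final), then fixed and permeabilized. Alpha-tubulin immunofluorescence was imaged by high-content microscopy, with bidirectional fitting against DMSO and taxol as positive control.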

[6] = APR_HepG2_MitoticArrest_24hr: Apredica 24-hour HepG2 Assay for Mitotic Arrest (AID 2282910); conditions: high-content imaging, actives raise or lower the signal
In short: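 HepG2 cells, 24 h exposure at 0.39-200 uM (10 concentrations, duplicate, 0.5% DMSO). Fixed, stained for phospho-histone H3 with Hoechst; imaged by high-content microscopy, bidirectional fit versus DMSO.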

[7] = APR_HepG2_MitoMembPot_24hr: Apredica 24-hour HepG2 Assay for Mitochondrial Membrane Potential (AID 2282911); conditions: imaging, actives raise or lower the signal
In short: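 Cells are dosed for 24 hr across 0.39 to 200 uM with solvent held at 0.5% DMSO. They are then stained with 250 nM MitoTracker Red CMXRos for 30 min, fixed in 3.7% formaldehyde and imaged.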

[8] = APR_HepG2_MitoMass_24hr: Apredica 24-hour HepG2 Assay for Mitochondrial Mass (AID 2282912); conditions: high-content imaging, actives raise or lower the signal
In short: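 HepG2 cells exposed 24 hr to 0.39–200 uM compound, 0.5% v/v DMSO, in duplicate. Stained before fixation with 250 nM MitoTracker Red CMXRos for 30 min, then imaged at 20x with Hoechst nuclei. Fitted in both directions against DMSO.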

[9] = APR_HepG2_CellCycleArrest_72hr: Apredica 72-hour HepG2 Assay for Cell Cycle Arrest (AID 2282914); conditions: high-content imaging, actives raise or lower the signal
In short: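 Read-out is Hoechst-stained nuclear DNA content measured by automated fluorescence imaging (20x, six images per well), fitted in both directions relative to DMSO. Human HepG2 liver cells received 0.39–200 uM compound for 72 hr at 0.5% v/v DMSO.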

[10] = APR_HepG2_CellLoss_72hr: Apredica 72-hour HepG2 Assay for Cell Loss (AID 2282915); conditions: high-content imaging
In short: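 HepG2 cells exposed 72 h to compound at 0.39–200 uM (10 concentrations, duplicate) in 0.5% DMSO. Fixed with 3.7% formaldehyde and Hoechst 33342-stained. Imaged at 20x; nuclear count gives cell number, fitted bidirectionally versus DMSO.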

[11] = APR_HepG2_P-H2AX_72hr: Apredica 72-hour HepG2 Assay for H2AX Phosphorylation (AID 2282916); conditions: imaging, actives raise or lower the signal;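 also: phospho-histone H2A.x immunostain intensity per cell marking DNA damage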
In short: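 HepG2 cells treated 72 h at 0.39–200 uM, 0.5% DMSO final, duplicates. Formaldehyde-fixed, Triton-permeabilised, immunostained for phospho-H2A.x with Hoechst; fluorescence imaged at 20x, bidirectional fit versus DMSO.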

[12] = APR_HepG2_MitoticArrest_72hr: Apredica 72-hour HepG2 Assay for Mitotic Arrest (AID 2282918); conditions: high-content imaging, actives raise or lower the signal
In short: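 Read-out is phospho-histone H3 immunofluorescence with Hoechst nuclear segmentation, imaged at 20x. Human HepG2 liver cells received ten concentrations (0.39–200 uM, final DMSO 0.5% v/v) for 72 hr before fixation. Gain or loss of signal was fitted relative to DMSO.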

[13] = APR_HepG2_MicrotubuleCSK_72hr: Apredica 72-hour HepG2 Assay for Microtubule CSK Stabilty (AID 2282919); conditions: HepG2 microtubule cytoskeleton, high-content imaging, actives raise or lower the signal
In short: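 HepG2 cells were exposed 72 hr to compound at 0.39–200 uM in duplicate (0.5% DMSO final), then fixed and permeabilized. Alpha-tubulin immunofluorescence was imaged by high-content microscopy, with bidirectional fitting against DMSO and taxol as positive control.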

[14] = APR_HepG2_P-H2AX_24hr: Apredica 24-hour HepG2 Assay for H2AX Phosphorylation (AID 2282920); conditions: high-content imaging, actives raise or lower the signal
In short: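 HepG2, 24 hr, cpd 0.39–200 uM (10 conc, duplicate), DMSO 0.5% v/v final. Fix 3.7% formaldehyde, Triton X-100 permeabilize, anti-phospho-H2A.x 1:200 + Hoechst 2 ug/mL. Imaged, bidirectional fit vs DMSO.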

[15] = APR_HepG2_StressKinase_72hr: Apredica 72-hour HepG2 Assay for Stress Kinase (AID 2282921); conditions: HepG2 stress kinase (phospho-c-Jun) imaging, actives raise or lower the signal
In short: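 HepG2 cells treated 72 hr with 0.39–200 uM compound, 0.5% v/v DMSO, duplicate wells. After formaldehyde fixation and Triton permeabilization, stained with anti-phospho-c-Jun (1:500) and Cy3 secondary, imaged at 20x. Fitted in both directions against DMSO.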

[16] = APR_HepG2_StressKinase_24hr: Apredica 24-hour HepG2 Assay for Stress Kinase (AID 2282922); conditions: HepG2 stress kinase (phospho-c-Jun) imaging, actives raise or lower the signal
In short: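 HepG2 cells exposed 24 h to 0.39–200 uM compound in duplicate (0.5% v/v DMSO final). Cells fixed in 3.7% formaldehyde, permeabilized and immunostained for phospho-c-Jun; read by high-content fluorescence imaging, fitted bidirectionally against DMSO.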

[17] = APR_HepG2_MitoMass_72hr: Apredica 72-hour HepG2 Assay for Mitochondrial Mass (AID 2282924); conditions: high-content imaging, actives raise or lower the signal;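 also: MitoTracker Red CMXRos stain intensity per cell imaged as mitochondrial mass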
In short: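 HepG2 cells dosed 72 hr at 0.39–200 uM (0.5% DMSO), in duplicate. MitoTracker Red CMXRos 250 nM loaded 30 min before formaldehyde fixation; high-content fluorescence imaging, bidirectional fit versus DMSO.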

[18] = APR_HepG2_p53Act_24hr: Apredica 24-hour HepG2 Assay for p53 Activation (AID 2282913); conditions: high-content imaging, actives raise or lower the signal;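 also: p53 protein immunofluorescence averaged per cell in HepG2 with Hoechst nuclei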
In short: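 Human HepG2 liver cells; 24 hr cpd treatment, 0.39–200 uM, 0.5% DMSO final. Fixed in 3.7% formaldehyde, permeabilized with 0.5% Triton X-100, stained with anti-p53/Cy5 plus Hoechst 33342. Six images per well at 20x; gain or loss vs DMSO.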

[19] = APR_HepG2_p53Act_72hr: Apredica 72-hour HepG2 Assay for p53 Activation (AID 2282923); conditions: high-content imaging, actives raise or lower the signal;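 also: average cellular p53 protein immunofluorescence intensity in HepG2 cells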
In short: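 HepG2 cells exposed 72 h to 0.39–200 uM in 0.5% DMSO, duplicates. Fixed, permeabilized cells immunostained for p53 (Cy5) with Hoechst; imaged at 20x, fluorescence analyzed bidirectionally against DMSO.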

[20] = APR_HepG2_MitoMembPot_72hr: Apredica 72-hour HepG2 Assay for Mitochondrial Membrane Potential (AID 2282917); conditions: imaging, actives raise or lower the signal
In short: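 HepG2 cells dosed 72 hr with compound at 0.39–200 uM in duplicate, 0.5% v/v DMSO final. Mitochondria stained with 250 nM MitoTracker Red CMXRos for 30 min before formaldehyde fixation, imaged by high-content fluorescence; bidirectional fit versus DMSO.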

Measured: AC50

OC(O)(C(F)C(O)(O)C(F)(F)F)C(F)(F)F
inactive: [1]

O=C(NO)C1(NS(=O)(=O)c2ccc(Oc3ccc(F)cc3)cc2)CCOCC1
inactive: [1] | [2] | [3] | [4] | [5] | [6] | [7] | [8] | [9] | [12] | [13] | [14] | [15] | [16] | [17]
active: [10] 65.4 µM | [11] 100 µM

Nc1ccn([C@@H]2O[C@H](CO)[C@@H](O)[C@@H]2O)c(=O)n1
active: [2] 0.0387 µM | [3] 0.0391 µM | [4] 0.149 µM | [8] 0.0391 µM | [9] 0.0618 µM | [10] 0.0391 µM | [11] 0.202 µM | [12] 0.177 µM | [14] 0.0979 µM
inactive: [1] | [5] | [6] | [7] | [13] | [15] | [16] | [17]

CCCOc1ccc(S(=O)(=O)N2CCN(CC)CC2)cc1-c1nc2c(CC)n(Cc3ccccn3)nc2c(=O)[nH]1
active: [10] 88.5 µM | [11] 99.7 µM | [12] 90.2 µM
inactive: [1] | [2] | [3] | [4] | [5] | [6] | [7] | [8] | [9] | [13] | [14] | [15] | [16] | [17]

CC1(C)C(=O)N(Cl)C(=O)N1Cl
inactive: [1] | [2] | [3] | [4] | [5] | [6] | [7] | [8] | [18] | [9] | [10] | [11] | [14] | [15] | [16] | [19]

NC(=O)NN=Cc1ccc([N+](=O)[O-])o1
inactive: [3] | [5] | [6] | [7] | [8] | [18] | [15] | [16] | [17]
active: [1] 10.5 µM | [2] 81.4 µM | [4] 57.6 µM | [9] 56.7 µM | [10] 67.8 µM | [11] 77.3 µM | [12] 68.7 µM | [13] 85.4 µM | [14] 72 µM | [19] 67.3 µM

CC(C)CC(C)O (stereo not drawn)
inactive: [1] | [2] | [3] | [4] | [5] | [6] | [7] | [8] | [9] | [10] | [11] | [20] | [12] | [13] | [14] | [15] | [16] | [17]

O=C(O)CO
inactive: [1]

CCCCCCCCCC
inactive: [1] | [2] | [3] | [4] | [5] | [6] | [7] | [8] | [18] | [9] | [10] | [11] | [20] | [12] | [13] | [14] | [15] | [16] | [19] | [17]

CCCc1ccccc1
active: [7] 61.3 µM
inactive: [1] | [2] | [3] | [4] | [5] | [6] | [8] | [18] | [9] | [10] | [11] | [12] | [13] | [14] | [15] | [16] | [19] | [17]

NCC(F)(F)C(F)(F)C(F)(F)C(F)(F)F
inactive: [1]

FC(F)C(F)(F)COCC1CO1 (stereo not drawn)
inactive: [1]

CC(C)C(=O)Nc1ccc([N+](=O)[O-])c(C(F)(F)F)c1
inactive: [3] | [5] | [7] | [20] | [15] | [16]
active: [1] 80.5 µM | [2] 71 µM | [4] 44.4 µM | [6] 62.8 µM | [8] 92.2 µM | [9] 34.9 µM | [10] 58.8 µM | [11] 70.8 µM | [12] 61 µM | [13] 67.8 µM | [14] 91 µM | [17] 74.9 µM

O=S1(=O)CCCO1
inactive: [1] | [2] | [3] | [4] | [5] | [6] | [7] | [8] | [18] | [9] | [10] | [11] | [12] | [13] | [14] | [15] | [16] | [19] | [17]

Cn1cc[nH]c1=S
inactive: [1] | [2] | [3] | [4] | [5] | [6] | [7] | [8] | [18] | [9] | [10] | [11] | [12] | [13] | [14] | [15] | [16] | [19] | [17]

Cc1ncc([C@@H](CCCCCCc2ccc3c(n2)NCCC3)CC(=O)O)cn1
inactive: [1] | [2] | [3] | [4] | [5] | [7] | [9] | [15] | [16] | [17]
active: [6] 0.0392 µM | [8] 0.18 µM | [10] 0.944 µM | [11] 0.0391 µM | [12] 0.0971 µM | [13] 0.534 µM | [14] 0.0459 µM

OCc1ccccc1
inactive: [1] | [2] | [3] | [4] | [5] | [6] | [7] | [8] | [9] | [10] | [11] | [20] | [12] | [13] | [14] | [15] | [16] | [17]

— PubChem BioAssay (EPA / NIEHS)
